# Source: PubChem BioAssay
# CHX counter: counter-screen hit for Shiga toxin inhibitors, cycloheximide. max response, %. cell reporter, cycloheximide protein synthesis inhibition counterscreen. 300,000 compounds, 12% hits; in the data active = max response mostly above about 13%, no sharp cut-off; inactive = mostly below about 14%; note: read at 38.3 µM for the half of the compounds with a filed dose; 0% is about no effect
# FBPA Giardia inh: Giardia lamblia aldolase inhibition | purified Giardia FBPA | Potency, µM (highest dose often 59.6 µM), without a hit: at the top dose activity, negative = inhibition, most hits filed as inhibitors | 290,000 compounds, 0.71% hits | AID 2451; note: potency is the fitted concentration of half-maximal effect; % is set by controls: 0 for no effect and ±100 for the full control effect; nearly all actives have a fitted effect of over 55% in size
# Target sequence (A8B2U2 whole entry, looked up): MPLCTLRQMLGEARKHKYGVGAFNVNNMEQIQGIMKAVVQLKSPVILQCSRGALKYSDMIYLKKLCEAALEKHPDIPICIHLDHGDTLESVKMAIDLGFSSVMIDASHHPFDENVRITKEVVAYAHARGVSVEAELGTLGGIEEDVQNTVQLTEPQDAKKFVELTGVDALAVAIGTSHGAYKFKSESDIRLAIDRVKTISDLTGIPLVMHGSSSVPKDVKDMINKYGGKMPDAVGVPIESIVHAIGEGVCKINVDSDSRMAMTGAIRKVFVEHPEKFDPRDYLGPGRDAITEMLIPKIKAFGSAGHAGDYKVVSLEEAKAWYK
#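 40 nM FBPA preincubated 10 min at RT with compound (up to 57.5 uM final), then substrate plus GAPDH/TPI/NAD/arsenate coupling and diaphorase/resazurin added. Fluorescence read after 20 min at RT, 525/598 nm.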
# LmPK inhibitor: inhibitors of Leishmania mexicana pyruvate kinase; purified LmPK, Kinase-Glo ATP luminescence, 1 h; Potency, µM (doses to about 57.5 µM), for the others: at the top dose activity change, negative = inhibition, usual class: inhibitors; AID 1721; 290,000 compounds, 0.37% hits; note: potency is the fitted concentration of half-maximal effect; % is set by controls: 0 for no effect and ±100 for the full control effect
#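 Screened at intermediate enzyme activity to detect both inhibitors and activators: LmPK at 0.1 nM, with a 0.5 nM enzyme column as activation reference. PEP 0.5 mM, ADP 0.1 mM; ATP detected by luminescence after 1 h.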
# RE007 growth inh: less growth of the S. pombe RE007 Vpr strain. Potency, µM (top dose mostly 92.2 µM), for the others: top-dose activity change, negative = less growth, usual class: inhibitors. 360,000 compounds, 0.21% hits. S. pombe RE007 Vpr strain, BacTiter-Glo ATP luminescence, 24 h; active = well fitted falling curve with a large enough effect; inconclusive = small, poorly fitted or top-dose-only effect; inactive = no such curve, though single readings can be large or run the other way; note: potency is the fitted concentration of half-maximal effect; % is set by controls: 0 for no effect and ±100 for the full control effect; nearly all actives have a fitted effect of over 50% in size
#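 Fission yeast strain RE007, carrying one chromosomally integrated HIV-1 vpr copy, was seeded at OD 0.01 in PMG+AL medium with 23 nL pinned compound. After 24 h at 30 °C and 99% humidity, viability was read by BacTiter-Glo luminescence.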
# TbPYK inhibitor: T. brucei pyruvate kinase inhibition | Q57TT1 | TbPYK enzyme, Kinase-Glo Plus ATP luminescence, 45 min | Potency, µM (doses to about 76.8 µM), for inactives: at the highest dose activity, negative = inhibition, most hits filed as inhibitors | 410,000 compounds, 0.12% hits; note: potency is the fitted concentration of half-maximal effect; % is set by controls: 0 for no effect and ±100 for the full control effect; nearly all actives have a fitted effect of over 50% in size
#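 Assay buffer: 50 mM TEA pH 7.2, 100 mM KCl, 10 mM MgCl2, 0.05% BSA, 0.01% Tween-20. Pyruvate kinase from T. brucei plus substrate met compound, then ADP (130 uM final). Luminescence was read post 45 min RT.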
# Shiga toxin inh: blocks Shiga toxin action in Vero cells. Vero cells, Shiga toxin protein synthesis inhibition reporter. inhibition, % at 38.7 µM. 290,000 compounds, 9.2% hits. AID 2315; in the data active = inhibition mostly above about 28%, no sharp cut-off; inactive = mostly below about 43%; note: 0% is about no effect
# * hit, by the source's call; ? = inconclusive; . = no result shown; + = active, no number; [ ] = another dose, or the depositor's remark. Many of the other results were omitted from the sample, so hits are more common in it than they were. Unless noted, calls come from the whole dose curve; as a rule, active = well fitted curve in the direction sought with a large enough effect; inconclusive = small, poorly fitted or top-dose-only effect, or another doubt; inactive = no such curve, though single readings can be large; an effect the other way counts as inactive or inconclusive.
SMILES,CHX counter,FBPA Giardia inh,LmPK inhibitor,RE007 growth inh,TbPYK inhibitor,Shiga toxin inh
COc1ccc(/C=N/N(C(C)=O)c2nc(-c3ccc(C)cc3)cs2)cc1,-1.4,11.5%,2.0%,29.0%,3.0%,22.1
O=Nc1ccc(NOC(=O)c2ccccc2Br)cc1,85.0*,-6.0%,?,?,-16.3%,127.4*
COC(=O)Nc1nc2ccc(C(=O)c3ccc(F)cc3)cc2[nH]1,11.4,-8.5%,9.5%,.,.,8.2
CCCCNc1nc2c(c(=O)n(Cc3ccc(Cl)c(Cl)c3)c(=O)n2C)n1C,.,.,.,.,4.0%,.
Cc1cc2nc(-c3ccc(SCC(=O)N4CCOCC4)nc3)[nH]c2cc1C,32.5*,-13.5%,-18.2%,-5.6%,1.9%,70.3*
N/C(=N\OC(=O)c1ccc(Br)cc1)c1ccccc1,66.4*,-0.8%,?,-12.4%,-18.9%,144.0*
Cc1ccc(S(=O)(=O)N(C)CC(=O)O/N=C(\N)c2ccccn2)cc1,-2.0,7.1%,-0.7%,-7.0%,-8.9%,-13.5
Cc1ccc(N/N=C/c2ccc3c(c2)OCCO3)cc1Cl,55.4*,-15.0%,1.2%,20.2%,-10.5%,27.7*
CCc1ccc(OCC(=O)N/N=C/c2ccc(OS(=O)(=O)c3ccc(C)cc3)c(OC)c2)cc1,12.8*,4.4%,3.5%,16.3%,-14.6%,8.6
CC(=O)c1cc(C#N)c(SCC(=O)OC(C)(C)C)nc1C,18.7*,1.9%,1.4%,-5.8%,-7.7%,20.0
O=C(O)c1ccccc1-c1ccccc1C(=O)Nc1nc2ccccc2s1,3.6,?,8.2%,-4.1%,7.5%,6.4
CC1=NN(c2nc(-c3ccccc3)cs2)C(=O)C1,16.0*,15.0%,-1.7%,-2.3%,-4.9%,23.9
CSc1ccc(-c2nc(CN(C)C3CCOC3)c(C)o2)cc1 (configuration not stated),31.2*,-0.1%,0.2%,-21.1%,0.2%,42.2*
CCc1ccccc1NS(=O)(=O)c1ccc2c(c1)CC(=O)N2,.,.,.,.,-12.5%,.
Cc1ccc(OCc2ccc(C(=O)Nc3nccs3)o2)cc1,4.3,2.2%,0.2%,2.1%,8.8%,30.2
COc1cc(CNCC(O)c2ccccc2)ccc1OCc1ccc(Cl)nc1 (configuration not stated),16.7*,-3.3%,0.6%,11.3%,4.4%,30.2
CCN(CC)C(=O)CSc1nc2ccccc2c(=O)[nH]1,9.0*,-5.5%,-6.5%,10.0%,-9.8%,7.1
Cc1ccc(Nc2nc(CSc3nnnn3-c3ccccc3)cs2)cc1,15.8,0.4%,1.4%,5.5%,-3.3%,35.7
COc1ccc(-c2csc(NC(=S)NC(=O)c3ccco3)n2)cc1,5.3,-7.9%,-0.1%,2.5%,3.5%,-22.1
COc1cccc(NC(=O)Cn2c(=O)n(CCc3ccc(OC)c(OC)c3)c(=O)c3ccccc32)c1,.,.,.,.,2.8%,.
CCN(CC)CCOc1ccc(Cc2ccccc2)cc1,.,3.1%,.,.,2.7%,.
COc1ccc(-c2cc(C(F)(F)F)nc(SCC(=O)N(C)Cc3ccccc3)n2)cc1,.,.,.,.,2.0%,.
CCOC(=O)c1ccc(NC(=O)C(=O)NCc2ccccn2)cc1,16.0,0.6%,-0.3%,-6.6%,-4.2%,25.4
COc1ccc(-c2noc(CN3CCOCC3)n2)cc1OC,9.3,10.4%,1.6%,-2.3%,1.7%,33.8
CCOc1ccc2oc(=O)cc(CN3CCN(Cc4ccc(F)cc4)CC3)c2c1,.,.,.,.,5.2%,.
SMILES,CHX counter,FBPA Giardia inh,LmPK inhibitor,RE007 growth inh,TbPYK inhibitor,Shiga toxin inh
O=S(=O)(CCc1nc2ccccc2[nH]1)c1ccc(Br)cc1,-2.4,-2.4%,-1.0%,-19.9%,-6.8%,-1.8
COc1ccc(C(=O)/C=C/Nc2ccc(C)cn2)cc1OC,38.0*,0.3%,-8.2%,?,0.4%,75.4*
CC(C)c1ccc(/C=N/NC(=O)c2cccc(Cl)c2)cc1,48.9*,1.3%,-19.9%,-5.3%,-5.3%,+
C[C@@H](C(=O)Nc1ccc2ccccc2c1)[C@H]1C[C@]1(C)[C@H](NC(=O)OCc1ccccc1)c1ccccc1,19.2*,-16.0%,-0.8%,8.6%,1.8%,51.2*
Cc1oc(C)c2c(=O)ccc3c(c12)OC(N)=C(C#N)C3c1ccc(F)cc1 (configuration not stated),8.9,5.62µM*,7.9%,8.4%,-15.2%,5.5
COCCCNC(=O)C1CCCN(S(=O)(=O)c2ccc3c(c2)oc(=O)n3C)C1 (configuration not stated),.,.,.,.,2.0%,.
